Each structure is given as a SMILES string. Results filed as inconclusive are left out. The source made the active and inactive calls. Calls come from the whole dose curve; as a rule, active = well fitted inhibition curve with a large enough effect; inconclusive = small, poorly fitted or top-dose-only effect; inactive = no such curve, though single readings can be large or run the other way. Numbered stars: 1 amine (or outer) side, 2 acyl side, 3 side chain; on linkers, the order of the positions; unused ones are H or OH. Bridge positions count the residues as written; N and C are the ends. Square brackets hold non-standard residues; d marks the D form. Peptide text beside a SMILES is read from it. I, II: the chains in the order shown. Actinocin(9to1) = Cc1c2oc3c(C)ccc(C(=O)[*:1])c3nc-2c(C(=O)[*:2])c(N)c1=O; NMeV = CN[C@H](C(=O)O)C(C)C; Sar = CNCC(=O)O
Potency is the fitted concentration of half-maximal effect.

The nature of the assay: qHTS to identify inhibitors of the type 1 interferon - major histocompatibility complex class I in skeletal muscle: Secondary screen by immunofluorescence. Note: nearly all actives have a fitted effect of over 70% in size. The following applies: C25cl48 myoblasts, IFN-b induced HLA-ABC immunofluorescence, 24 h; series mostly up to 49.8 µM. The method, boiled down: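 Immortalized human myoblasts C25cl48 were stimulated with 4.0 ng/ml IFN-beta and exposed to an 11-point 1:3 compound titration, top 50 uM, for 24 h at 37 C. They were then fixed and immunostained for HLA-ABC, and quantified by laser scanning cytometry.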
In general terms: In qHTS, concentration-response curves come from the screen itself.
In the case of `Cc1ccc([N+](=O)[O-])cc1S(=O)(=O)N(C)/N=C/c1cnc2ccc(Br)cn12`, the Potency was 162 nM (active).

Take `COc1ncc(Nc2ncc(C(C)N3CCN(S(C)(=O)=O)CC3)cc2-c2nc(C)nc(N)n2)cc1F` (configuration not stated): the Potency result was “inactive”.

As for `COc1ccc(CNc2nc(N(CCO)CCO)nc3c2ncn3C(C)C)cc1`, the Potency was 8140 nM (active).

In the case of `CN1CCN(C(=O)c2ccc3cc(CCNc4ncnc5ccc(C#N)cc45)ccc3c2)CC1`, the Potency entry is “inactive”.

As to `CCOc1cc2ncc(C#N)c(Nc3ccc(F)c(Cl)c3)c2cc1NC(=O)/C=C/CN(C)C`, the Potency is 4580 nM (active).

For `CC(C)c1nn(-c2c(Cl)cccc2Cl)c2nc(Cc3ccc(OCCO)cc3)[nH]c(=O)c12`, the Potency is 22.9 nM (active).

Turning to `O=C(CCCCCCC(=O)Nc1ccccc1)NO`, the Potency was 914 nM (active).

Regarding `O=C1Nc2ccccc2C1(c1ccc(O)cc1)c1ccc(O)cc1`, the Potency result is “inactive”.

Take `Fc1cccc(-n2cnc3c(NCc4nc5c(F)c(F)ccc5[nH]4)nc(N4CCOCC4)nc32)c1`: the Potency is 289 nM (active).

In the case of `Cc1cnc(Nc2ccc(N3CCN(C)CC3)cc2)nc1Nc1cccc(S(=O)(=O)NC(C)(C)C)c1`, the Potency is 3640 nM (active).

`Cc1[nH]nc2ccc(-c3cncc(OC[C@@H](N)Cc4ccccc4)c3)cc12`: the Potency is 726 nM (active).

For `COc1ccc(-c2ccc3ncc4c(c3c2)n(-c2ccc(N3CCNCC3)c(C(F)(F)F)c2)c(=O)n4C)cn1`, the Potency was 258 nM (active).

For the compound `O=C(/C=C/c1cccc(S(=O)(=O)Nc2ccccc2)c1)NO`, the Potency was 514 nM (active).

In the case of `O=C1NC(=O)[C@@H](c2c[nH]c3ccccc23)[C@H]1c1cn2c3c(cccc13)CCC2`, the Potency entry is “inactive”.

On to `Cc1cc(O)c(-c2ccc([C@@H](C)CN(C)C)cc2)c2c1[nH]c(=O)c1sccc12`, for which the Potency was 81.4 nM (active).

`Fc1ccc(CNc2ncnc3ccc(F)cc23)cc1`: the Potency entry is “inactive”.

Regarding `CC(C)C[C@H](NC(=O)[C@H](Cc1ccccc1)NC(=O)c1cnccn1)B(O)O`, the Potency was 25.7 nM (active).

In the case of `CC(C)C[C@H](NC(=O)[C@H](CCc1ccccc1)NC(=O)CN1CCOCC1)C(=O)N[C@@H](Cc1ccccc1)C(=O)N[C@@H](CC(C)C)C(=O)[C@@]1(C)CO1`, the Potency was 64.7 nM (active).

Turning to `COC(=O)Nc1nc2ccc(C(=O)c3ccc(F)cc3)cc2[nH]1`, the Potency result is “inactive”.

`CC[C@@]1(O)C(=O)OCc2c1cc1n(c2=O)Cc2c-1nc1cc(F)c(C)c3c1c2[C@@H](N)CC3`: the Potency is 1290 nM (active).

As to `CCCCC(=O)OCC(=O)[C@H]1[C@H](C)C[C@H]2[C@@H]3C[C@H](F)C4=CC(=O)C=C[C@]4(C)[C@@]3(F)[C@@H](O)C[C@@]21C`, the Potency entry was “inactive”.

Regarding `CCc1c(O)cc(O)c(C(=O)c2ccc(OCCN3CCOCC3)c(OC)c2)c1CC(=O)N(CCOC)CCOC`, the Potency is 814 nM (active).

As to `CC1(C)CC(=O)c2c(C(F)(F)F)nn(-c3ccc(C(N)=O)c(NC4CCC(O)CC4)c3)c2C1` (configuration not stated), the Potency was 32.4 nM (active).

With `COc1cccc2nc(-c3cccs3)nc(NN3C(=O)C=C(C)C3=O)c12`, the Potency was 1820 nM (active).

Turning to `Cc1c2oc3c(C)ccc(C(=O)N[C@@H]4C(=O)N[C@H](C(C)C)C(=O)N5CCC[C@H]5C(=O)N(C)CC(=O)N(C)[C@@H](C(C)C)C(=O)O[C@@H]4C)c3nc-2c(C(=O)N[C@@H]2C(=O)N[C@H](C(C)C)C(=O)N3CCC[C@H]3C(=O)N(C)CC(=O)N(C)[C@@H](C(C)C)C(=O)O[C@@H]2C)c(N)c1=O` (I: T[dV]P[Sar][NMeV] / II: T[dV]P[Sar][NMeV]; ester I:1-I:C, II:1-II:C; linker I:N-II:N via Actinocin(9to1)), the Potency was 57.6 nM (active).

With `CN1CCN(c2cccc(Nc3nc4c(-c5ccc(S(C)(=O)=O)cc5)cccn4n3)c2)CC1`, the Potency is 1820 nM (active).

Regarding `CCCC(=O)O[C@]1(C(=O)CO)CC[C@H]2[C@@H]3CCC4=CC(=O)CC[C@]4(C)[C@H]3[C@@H](O)C[C@@]21C`, the Potency result is “inactive”.

As to `O=[N+]([O-])c1ccc2c(c1)S(=O)(=O)C=C2`, the Potency is 1820 nM (active).

With `CC(=O)Nc1ccc([C@H](C)C(=O)Nc2ncc(C(C)C)s2)cc1`, the Potency was 1620 nM (active).

For the compound `CC(C)c1c2cc(-c3ccnc(NC4CCC(NC5CCOCC5)CC4)n3)ccc2nn1C` (configuration not stated), the Potency is 145 nM (active).

On to `COc1cc(F)ccc1-c1ncnc(Nc2cccc(CS(C)(=N)=O)c2)n1` (configuration not stated), for which the Potency was 814 nM (active).

For the compound `CCCCc1nc2cc(/C=C/C(=O)NO)ccc2n1CCN(CC)CC`, the Potency was 364 nM (active).

In the case of `CC1=C(CO)C(=O)O[C@@H]([C@@H](C)[C@H]2CC[C@H]3[C@@H]4C[C@H]5O[C@]56[C@@H](O)C=CC(=O)[C@]6(C)[C@H]4CC[C@]23C)C1`, the Potency is 726 nM (active).

Regarding `COc1ccc(F)c(F)c1C(=O)c1cnc(NC2CCN(S(C)(=O)=O)CC2)nc1N`, the Potency was 914 nM (active).

With `CC(C)[C@H](C(=O)Nc1ccc(C(=O)NO)cc1)c1ccccc1`, the Potency was 458 nM (active).

Turning to `COc1cc2c(cc1-c1c(C)noc1C)ncc1[nH]c(=O)n([C@H](C)c3ccccn3)c12`, the Potency was 4080 nM (active).

Regarding `CCN(CC)Cc1ccc2cc(COC(=O)Nc3ccc(C(=O)NO)cc3)ccc2c1`, the Potency was 258 nM (active).

The values are drawn from PubChem BioAssay AID1347414 (National Center for Advancing Translational Sciences (NCATS), 2020).
